# Assay results as given in PubChem BioAssay (NCATS).
# Results filed as inconclusive are left out. Where a call stands in place of a potency, no number is given. Unmarked numbers belong to inactive results. Calls of active or inactive are those of the source. Calls come from the whole dose curve; as a rule, active = well fitted inhibition curve with a large enough effect; inconclusive = small, poorly fitted or top-dose-only effect; inactive = flat fitted curve, though single readings scatter. Where a SMILES comes first, the peptide text is derived from it. Bridges are numbered along the chain shown (N, C = ends). [ ]: non-standard residue; d: D form. NMeY = CN[CH](Cc1ccc(O)cc1)C(=O)O
# Assay: P-glycoprotein substrates identified in KB-8-5-11 adenocarcinoma cell line, qHTS therapeutic library screen (AID 1346987); note: nearly all actives have a fitted effect of over 65% in size
# Settings: KB-8-5-11 (P-gp overexpressing) viability, CellTiter-Glo, 72 h; series mostly up to 44.5 µM
# Method in brief: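 In this qHTS, P-gp-rich KB-8-5-11 cells received library compounds across a concentration range. Viability was quantified by luminescence after 72 h at 37 degree C.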
# Potency is the fitted concentration of half-maximal effect.
SMILES,Potency,"activity change, negative = cytotoxicity"
CCOc1cc(N2CCC(O)CC2)ccc1Nc1ncc2c(n1)N(C1CCCC1)CCC(=O)N2C,11.6 µM (active),
CC1=CC(=O)C2(OC3OC(C)C(O)C(OC(=O)/C=C/c4ccccc4)C3O)C=COC(OC3OC(CO)C(O)C(O)C3O)C12 (configuration not stated),inactive,
COC(=O)[C@@]1(c2ccc(C)cc2)C[C@H]1CN1CCC(O)(c2ccccc2)CC1,inactive,
COC(=O)C[C@H]1C(C)(C)[C@H](OC(C)=O)C2CC3=C4CC(=O)O[C@@H](c5ccoc5)[C@]4(C)CCC3[C@@]1(C)C2=O (some centres not stated),inactive,
CC1=CC(=O)CC(C)(C)[C@@]1(O)CC[C@@H](C)O[C@@H]1O[C@H](CO)[C@@H](O)[C@H](O)[C@H]1O,inactive,
O=C(O)COCCN1CCN([C@H](c2ccccc2)c2ccc(Cl)cc2)CC1,inactive,
Cc1cc(Nc2ncc3cc(-c4c(Cl)cccc4Cl)c(=O)n(C)c3n2)ccc1F,1.3 µM (active),
CCC(C)C1NC(=O)C2CCCN2C(=O)C(NC(C)=O)C(C)OC(=O)C(Cc2ccc(OC)cc2)N(C)C(=O)C2CCCN2C(=O)C(C(C)C)NC1=O (configuration not stated) (Ac-TPIVP[NMeY](Me); ester 1-C; configuration not given here),inactive,
COc1ncc(Nc2ncc([C@@H](C)N3CCN(S(C)(=O)=O)CC3)cc2-c2nc(C)nc(N)n2)cc1F,6.51 µM (active),
CC(=O)OC1C(O)CC2(C)C(CCC(C)C23Cc2c(O)cc(CO)c(C=O)c2O3)C1(C)C (configuration not stated),inactive,
CN1CCc2nc(C(=O)N[C@@H]3C[C@@H](C(=O)N(C)C)CC[C@@H]3NC(=O)C(=O)Nc3ccc(Cl)cn3)sc2C1,inactive,
COc1ncc(Nc2ncc([C@H](C)N3CCN(S(C)(=O)=O)CC3)cc2-c2nc(C)nc(N)n2)cc1F,9.2 µM (active),
O=C(O)/C=C/c1cc2c(cc1O[C@@H]1O[C@H](CO)[C@@H](O)[C@H](O)[C@H]1O)OCO2,inactive,
Cc1cc(C(=O)Nc2cccc(C(=O)Nc3cccc(C(F)(F)F)c3)c2)on1,inactive,
COc1ccc(C2COc3cc(O)ccc3C2)c(O)c1 (configuration not stated),inactive,
O=C(Nc1ccc(Cl)cc1F)c1ccccc1O,7.31 µM (active),
N[C@@]1(C(=O)O)CC[C@H]2[C@H](C(=O)O)[C@H]21,inactive,
CC(C)=CCC/C(C)=C/CC/C(C)=C/COC1OC(COC2OCC(OC3OCC(O)C(O)C3O)C(O)C2O)C(O)C(OC2OC(C)C(OC3OC(C)C(OC4OCC(OC5OC(C)C(O)C(O)C5O)C(O)C4O)C(O)C3O)C(O)C2O)C1O (configuration not stated),,7.18% [at 9.29 µM]
Cc1cc(O)c(-c2ccc([C@@H](C)CN(C)C)cc2)c2c1[nH]c(=O)c1sccc12,0.082 µM (active),
O=C(O)CC(=O)OC[C@H]1O[C@@H](Oc2ccc3c(c2)OC[C@H]2c4cc5c(cc4O[C@@H]32)OCO5)[C@H](O)[C@@H](O)[C@@H]1O,inactive,
CCOC(=O)c1sc(NC(=O)[C@H](C(C)C)n2c(=O)[nH]c3ccccc3c2=O)nc1C,inactive,
CC(C)(C)OC(=O)N1CCC(OCc2nc(-c3ccncc3)no2)CC1,inactive,
CCCC1(c2ccccc2)NC(=O)N(CC(=O)N(C)Cc2c(F)cccc2Cl)C1=O (configuration not stated),inactive,
Cc1cc(C)nc(NS(=O)(=O)c2ccc(NC(=S)NC(=O)COc3ccc(Br)cc3Cl)cc2)n1,inactive,
CC1=C2C3OC(=O)C(C)C3(O)CCC2(C)CCC1O (configuration not stated),inactive,
CC1=CC(=O)C2C(C)(C)CCC[C@]2(C)[C@H]1CO (some centres not stated),inactive,
Cc1nc2sc(C(=O)NCc3ccncc3)c(N)c2c(C)c1Cl,inactive,
